This assay relates to Candida albicans SNY425 biofilm. In words: biofilm OD600 with compound plus antifungal (OD600 (absorbance)); higher = more biofilm remaining.
[1] abbreviates: assay detail: disruption of 24-h mature biofilm (compound + antifungal for a second 24 h).
Where [2] appears, read: assay detail: sustained inhibition (compound + antifungal during 90-min adherence and 24-h growth).

± gives the uncertainty stated by the source.

As to `NC(N)=NCCC[C@H](NC(=O)[C@@H]1CCCN1C(=O)[C@H](N)Cc1ccccc1)C(=O)CCl` + OC(Cn1cncn1)(Cn1cncn1)c1ccc(F)cc1F [fluconazole] (first compound 12.5 µM), the “biofilm OD600” value under setting [1] worked out at 0.269 ± 0.0072 and the “biofilm OD600” value under setting [2] was determined as 0.159 ± 0.011.

On to `CCCC[C@@H](C=O)NC(=O)[C@H](CC(C)C)NC(=O)OCc1ccccc1` [Calpeptin] + C[C@@H]1[C@H](O)[C@@H](C)/C=C/C=C/C=C/C=C/C=C/C=C/C=C/[C@H](O[C@@H]2O[C@H](C)[C@@H](O)[C@H](N)[C@@H]2O)C[C@@H]2O[C@](O)(C[C@@H](O)C[C@@H](O)[C@H](O)CC[C@@H](O)C[C@@H](O)CC(=O)O[C@H]1C)C[C@H](O)[C@H]2C(=O)O [amphotericin B] (first compound 12.5 µM), for which the “biofilm OD600” value by setting is: under setting [1], 0.266 ± 0.0066; under setting [2], 0.189 ± 0.01.

Take `CC(C)c1nc(CN(C)C(=O)N[C@H](C(=O)N[C@@H](Cc2ccccc2)C[C@H](O)[C@H](Cc2ccccc2)NC(=O)OCc2cncs2)C(C)C)cs1` [ritonavir] + OC(Cn1cncn1)(Cn1cncn1)c1ccc(F)cc1F [fluconazole] (first compound 12.5 µM): the “biofilm OD600” value is 0.249 ± 0.0077 under setting [1] and 0.168 ± 0.014 under setting [2].

As to `CNC(=O)[C@H](Cc1c[nH]c2ccccc12)NC(=O)[C@@H](CC(=O)NO)CC(C)C` + C[C@@H]1[C@H](O)[C@@H](C)/C=C/C=C/C=C/C=C/C=C/C=C/C=C/[C@H](O[C@@H]2O[C@H](C)[C@@H](O)[C@H](N)[C@@H]2O)C[C@@H]2O[C@](O)(C[C@@H](O)C[C@@H](O)[C@H](O)CC[C@@H](O)C[C@@H](O)CC(=O)O[C@H]1C)C[C@H](O)[C@H]2C(=O)O [amphotericin B] (first compound 12.5 µM), the “biofilm OD600” value is, setting by setting: under setting [1], 0.281 ± 0.01; under setting [2], 0.194 ± 0.0098.
